Measured values: PubChem BioAssay (NCATS)
Inconclusive results are not listed. Where a call stands in place of a potency, no number is given. Values without a mark were called inactive. The source made the active and inactive calls. The call rests on the fitted dose curve; in most records, active means well fitted curve in the direction sought with a large enough effect; inconclusive means small, poorly fitted or top-dose-only effect, or another doubt; inactive means no such curve, though single readings can be large; an effect the other way counts as inactive or inconclusive. Where a SMILES comes first, the peptide text is derived from it. [ ]: non-standard residue; d: D form. Hyp = O=C(O)[CH]1C[CH](O)CN1; Phe(ol) = N[CH](CO)Cc1ccccc1; Iva = CC[C](C)(N)C(=O)O; Aib = CC(C)(N)C(=O)O

Tests used:
NIH3T3 = test: qHTS assay to identify novel small-molecules to repurpose for Merkel cell carcinoma treatment (AID 1296009); details: MCC and control cell lines, CellTiter-Glo viability, 72 h; series mostly up to 44.8 µM; further: nearly all actives have a fitted effect of over 60% in size
In short: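 Cells were treated for 72 hr at 37 degree celsius with compounds in 8- or 11-point dose response. Viability was read by CellTiter-Glo luminescence, normalized to no-cell (cytotoxicity) and DMSO controls.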

CASKI = test: Primary qHTS to identify gynecologic anti-cancer compounds using libraries of approved drugs and bioactive compounds (AID 1345084); details: Gynecologic cancer cell panel viability, ATPlite luminescence, 48 h; series mostly up to 57.5 µM; further: nearly all actives have a fitted effect of over 55% in size; further: potency means the concentration at half of the fitted maximal effect
In short: (§1)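 48 h compound exposure at 37 C, 5% CO2; five-point qHTS. ATPlite luminescence readout of cell ATP.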

Es-2 = test: as above; details: Gynecologic cancer cell panel viability, ATPlite luminescence, 48 h; series mostly up to 57.5 µM
In short: as §1

Hek293T = test: as above; details: Gynecologic cancer cell panel viability, ATPlite luminescence, 48 h, control line for the selectivity index; series mostly up to 57.5 µM
In short: as §1

JEG-3 = test: as above; details: Gynecologic cancer cell panel viability, ATPlite luminescence, 48 h; series mostly up to 57.5 µM
In short: as §1

OV90 = test: as above; details: Gynecologic cancer cell panel viability, ATPlite luminescence, 48 h; series mostly up to 57.5 µM
In short: as §1

PA-1 = test: as above; details: Gynecologic cancer cell panel viability, ATPlite luminescence, 48 h; series mostly up to 57.5 µM
In short: as §1

SKOV3 = test: as above; details: Gynecologic cancer cell panel viability, ATPlite luminescence, 48 h; series mostly up to 57.5 µM
In short: as §1

Tov-21-G = test: as above; details: Gynecologic cancer cell panel viability, ATPlite luminescence, 48 h; series mostly up to 57.5 µM
In short: as §1

Tov112D = test: as above; details: Gynecologic cancer cell panel viability, ATPlite luminescence, 48 h; series mostly up to 57.5 µM
In short: as §1

C33A = test: as above; details: Gynecologic cancer cell panel viability, ATPlite luminescence, 48 h; series mostly up to 57.5 µM
In short: as §1

HeLa = test: as above; details: Gynecologic cancer cell panel viability, ATPlite luminescence, 48 h; series mostly up to 57.5 µM
In short: as §1

CAOV3 = test: as above; details: Gynecologic cancer cell panel viability, ATPlite luminescence, 48 h; series mostly up to 57.5 µM
In short: as §1

Q: `CCCc1cc(C)n(C)c(=O)c1CN(C)C(=O)c1cc(-c2ccc(N3CCN(C(C)C)CC3)nc2)cc2c1cnn2C(C)C` was tested. Which Potency (NIH3T3) did it give?
A: The Potency was “inactive”.

Q: And the Potency (CASKI)?
A: Its Potency is “inactive”.

Q: What about the Potency (Es-2) of the same compound?
A: Its Potency is “inactive”.

Q: And the Potency (Hek293T)?
A: The Potency was “inactive”.

Q: And the Potency (JEG-3)?
A: The Potency was “inactive”.

Q: And the Potency (OV90)?
A: The Potency was “inactive”.

Q: And the Potency (PA-1)?
A: Its Potency is “inactive”.

Q: And the Potency (SKOV3)?
A: The Potency was “inactive”.

Q: What about the Potency (Tov-21-G) of the same compound?
A: Its Potency is “inactive”.

Q: What about the Potency (Tov112D) of the same compound?
A: The Potency was “inactive”.

Q: `C=CC(C)(C)c1[nH]c2ccccc2c1C[C@@H]1NC(=O)[C@H](C)NC1=O` was tested. Which Potency (NIH3T3) did it give?
A: The Potency was “inactive”.

Q: What about the Potency (C33A) of the same compound?
A: Its Potency is “inactive”.

Q: What about the Potency (CASKI) of the same compound?
A: Its Potency is “inactive”.

Q: And the Potency (Es-2)?
A: The Potency was “inactive”.

Q: What about the Potency (HeLa) of the same compound?
A: Its Potency is “inactive”.

Q: And the Potency (Hek293T)?
A: Its Potency is “inactive”.

Q: What about the Potency (JEG-3) of the same compound?
A: Its Potency is “inactive”.

Q: What about the Potency (OV90) of the same compound?
A: The Potency was “inactive”.

Q: And the Potency (PA-1)?
A: Its Potency is “inactive”.

Q: And the Potency (SKOV3)?
A: The Potency was “inactive”.

Q: What about the Potency (Tov-21-G) of the same compound?
A: The Potency was “inactive”.

Q: And the Potency (Tov112D)?
A: The Potency was “inactive”.

Q: With `COC(=O)c1cc2c(C(F)(F)F)cc(-c3ccccc3)cc2n1O` as the compound, how does the Potency (NIH3T3) read?
A: Its Potency is “inactive”.

Q: And the Potency (C33A)?
A: The Potency was “inactive”.

Q: And the Potency (CASKI)?
A: Its Potency is “inactive”.

Q: What about the Potency (Es-2) of the same compound?
A: Its Potency is “inactive”.

Q: And the Potency (HeLa)?
A: Its Potency is “inactive”.

Q: What about the Potency (Hek293T) of the same compound?
A: The Potency was “inactive”.

Q: What about the Potency (JEG-3) of the same compound?
A: The Potency was “inactive”.

Q: What about the Potency (OV90) of the same compound?
A: The Potency was “inactive”.

Q: And the Potency (PA-1)?
A: Its Potency is “inactive”.

Q: What about the Potency (SKOV3) of the same compound?
A: Its Potency is “inactive”.

Q: And the Potency (Tov-21-G)?
A: Its Potency is “inactive”.

Q: And the Potency (Tov112D)?
A: The Potency was “inactive”.

Q: Which outcome (NIH3T3) does the source give for `CO[C@H]1[C@@H](O)[C@H](O[C@H]2CC[C@@]3(C)C(CCC4C3CC[C@]35COC6(COC(=O)C6)C3CCC45O)C2)O[C@@H](C)[C@@H]1OC1OC(CO)C(OC2OC(CO)C(O)C(O)C2O)C(O)C1O` (stereo partly drawn) here?
A: The outcome was “inactive [at 9.27 µM]”.

Q: And the activity change, negative = cytotoxicity (CAOV3)?
A: The activity change, negative = cytotoxicity was -7.69% [at 11.6 µM].

Q: What about the activity change, negative = cytotoxicity (CASKI) of the same compound?
A: The activity change, negative = cytotoxicity was -2.83% [at 11.6 µM].

Q: And the activity change, negative = cytotoxicity (Hek293T)?
A: The activity change, negative = cytotoxicity was -29.3% [at 11.6 µM].

Q: And the activity change, negative = cytotoxicity (JEG-3)?
A: Its activity change, negative = cytotoxicity is 18.5% [at 11.6 µM].

Q: What about the activity change, negative = cytotoxicity (OV90) of the same compound?
A: The activity change, negative = cytotoxicity was 16.3% [at 11.6 µM].

Q: What about the Potency (Tov112D) of the same compound?
A: The Potency was 2820 nM (active).

Q: How did the activity change, negative = cytotoxicity (C33A) turn out when `CCC(C)(NC(=O)C(CCC(N)=O)NC(=O)C1CC(O)CN1C(=O)C(C)(C)NC(=O)C(C)(C)NC(=O)C(CC(C)C)NC(=O)CNC(=O)C(NC(=O)C(C)(C)NC(=O)C(C)(C)NC(=O)C(C)(C)NC(=O)C(Cc1ccccc1)NC(C)=O)C(C)C)C(=O)N1CC(O)CC1C(=O)NC(C)(C)C(=O)NC(CO)Cc1ccccc1` (stereo not drawn) (Ac-F[Aib][Aib][Aib]VGL[Aib][Aib][Hyp]Q[Iva][Hyp][Aib][Phe(ol)]; configuration not given here) was run?
A: Its activity change, negative = cytotoxicity is -28.9% [at 6.55 µM].

Q: And the activity change, negative = cytotoxicity (CAOV3)?
A: The activity change, negative = cytotoxicity was -2.26% [at 6.55 µM].

Q: And the activity change, negative = cytotoxicity (CASKI)?
A: Its activity change, negative = cytotoxicity is -19.9% [at 6.55 µM].

Q: And the activity change, negative = cytotoxicity (Es-2)?
A: Its activity change, negative = cytotoxicity is -0.689% [at 6.55 µM].

Q: What about the activity change, negative = cytotoxicity (HeLa) of the same compound?
A: Its activity change, negative = cytotoxicity is -3.33% [at 6.55 µM].

Q: And the activity change, negative = cytotoxicity (Hek293T)?
A: Its activity change, negative = cytotoxicity is -7.78% [at 6.55 µM].

Q: What about the activity change, negative = cytotoxicity (JEG-3) of the same compound?
A: Its activity change, negative = cytotoxicity is -14.6% [at 6.55 µM].

Q: What about the activity change, negative = cytotoxicity (OV90) of the same compound?
A: The activity change, negative = cytotoxicity was -17.1% [at 6.55 µM].

Q: How did the Potency (C33A) turn out when `C=C1C(=O)O[C@@H]2/C=C(\CO)CC/C=C(\CO)[C@H](OC(C)=O)C(OC(=O)C(C)CC)C12` (stereo partly drawn) was run?
A: The Potency was “inactive”.

Q: And the Potency (CAOV3)?
A: Its Potency is “inactive”.

Q: And the Potency (CASKI)?
A: The Potency was “inactive”.

Q: And the Potency (Es-2)?
A: The Potency was “inactive”.

Q: And the Potency (HeLa)?
A: Its Potency is “inactive”.

Q: And the Potency (Hek293T)?
A: Its Potency is “inactive”.

Q: And the Potency (JEG-3)?
A: The Potency was “inactive”.

Q: What about the Potency (OV90) of the same compound?
A: Its Potency is “inactive”.

Q: What about the Potency (PA-1) of the same compound?
A: The Potency was “inactive”.

Q: What about the Potency (SKOV3) of the same compound?
A: The Potency was “inactive”.

Q: And the Potency (Tov-21-G)?
A: The Potency was “inactive”.

Q: What about the Potency (Tov112D) of the same compound?
A: Its Potency is “inactive”.

Q: For `C=C(C)C1CCC2(C(=O)O)CCC3(C)C(CCC4C5(C)C(C=O)C(O)C(C)(C)C5CCC43C)C12` (stereo not drawn), which Potency (C33A) is on record?
A: The Potency was “inactive”.

Q: And the Potency (CAOV3)?
A: Its Potency is “inactive”.

Q: And the Potency (CASKI)?
A: Its Potency is “inactive”.

Q: And the Potency (Es-2)?
A: The Potency was “inactive”.

Q: What about the Potency (HeLa) of the same compound?
A: The Potency was “inactive”.

Q: And the Potency (Hek293T)?
A: The Potency was “inactive”.

Q: What about the Potency (JEG-3) of the same compound?
A: Its Potency is “inactive”.

Q: And the Potency (OV90)?
A: Its Potency is “inactive”.

Q: And the Potency (PA-1)?
A: Its Potency is “inactive”.

Q: What about the Potency (SKOV3) of the same compound?
A: Its Potency is “inactive”.

Q: And the Potency (Tov-21-G)?
A: The Potency was “inactive”.

Q: What about the Potency (Tov112D) of the same compound?
A: The Potency was “inactive”.
